Assay results as given in the supplement of paper PMC7156485.

Legend:
Details in all cases: concentration: 10 µM; 24 h
[1] = tested on: HCC1569; experiment: cell number relative to DMSO (% of DMSO); higher = more cells (less growth inhibition / toxicity)
Summary of the method: (§1)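 Treatment: HCC1569 and TDF cells, 800 per well in 384-well plates with RPMI and 10% FBS, were given compounds at 10 µM for 24 h at 37 °C, in triplicate. Readout: after 3.7% formaldehyde fixation, cells were stained with a rabbit anti-H1.0 antibody, an AlexaFluor 647 secondary and DAPI. Reported values are H1.0 nuclear intensity or cell number as percent of the plate control, taken as the median of replicates, with positional smoothing for HCC1569.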

[2] = tested on: TDF; experiment: as above
Summary of the method: as §1

[3] = tested on: TDF; experiment: H1.0 immunofluorescence intensity relative to DMSO (% of DMSO); higher = stronger H1.0 induction, active = 120 or more
Summary of the method: as §1

[4] = tested on: HCC1569; experiment: H1.0 immunofluorescence intensity relative to DMSO (% of DMSO); higher = stronger H1.0 induction, active = 140 or more
Summary of the method: as §1
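Throughout, for H1.0 immunofluorescence intensity relative to DMSO: TDF is a line of transformed human dermal fibroblasts of mesenchymal origin.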
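Throughout, for cell number relative to DMSO: TDF denotes transformed human dermal fibroblasts of mesenchymal origin.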

SMILES	cell number [1]	cell number [2]	H1.0 immunofluorescence intensity [3]	H1.0 immunofluorescence intensity [4]
O=C1OC(CN2CCOCC2)CN1/N=C/c1ccc([N+](=O)[O-])o1 (stereo not given)	102	96.5	96.7 (inactive)	104 (inactive)
Cl.O=c1cc(N2CCOCC2)oc2c(-c3ccccc3)cccc12	87.7	91.7	86.9 (inactive)	141 (active)
CN1CCCN=C1C=Cc1cccs1.O=C(O)c1cc2ccccc2c(Cc2c(O)c(C(=O)O)cc3ccccc23)c1O [Pyrantel Pamoate]	94.4	109	88.8 (inactive)	115 (inactive)
CC(=O)C1CCC2C3CC=C4CC(OS(=O)(=O)[O-])CCC4(C)C3CCC12C.[Na+] (stereo not given) [Pregnenolone sulfate sodium]	105	110	95.8 (inactive)	97.8 (inactive)
O=C(Nc1cccc(C(=O)Nc2ccc(S(=O)(=O)[O-])c3cc(S(=O)(=O)[O-])cc(S(=O)(=O)[O-])c23)c1)Nc1cccc(C(=O)Nc2ccc(S(=O)(=O)[O-])c3cc(S(=O)(=O)[O-])cc(S(=O)(=O)[O-])c23)c1.[Na+].[Na+].[Na+].[Na+].[Na+].[Na+]	102	110	93.4 (inactive)	96 (inactive)
CCCCCCCCCCCCCCCC(=O)NCCO [Palmitylethanolamide]	99.8	104	96.8 (inactive)	95.5 (inactive)
O=C1C(=Cc2ccc(O)c(O)c2)Oc2cc(O)ccc21 [Sulfuretine]	98	102	93.3 (inactive)	99.9 (inactive)
Cc1cc(C(C)(C)C)cc(C)c1CC1=NCCN1.Cl [Xylometazoline hydrochloride]	97.5	93.3	98.3 (inactive)	110 (inactive)
[Cl-].[Li+] [Lithium Chloride]	101	109	92.2 (inactive)	88 (inactive)
COc1ccc(C2Sc3ccccc3N(CCN(C)C)C(=O)C2OC(C)=O)cc1.Cl (stereo not given) [Diltiazem hydrochloride]	101	100	93 (inactive)	98.3 (inactive)
COc1cc2nc(N3CCN(C(=O)C4CCCO4)CC3)nc(N)c2cc1OC.Cl (stereo not given) [Terazosin hydrochloride]	100	95.1	92.6 (inactive)	102 (inactive)
CCCCCCCCc1ccc(CCC(N)(CO)CO)cc1.Cl	13.6	17.4	210 (active)	173 (active)
C(=Cc1ccccc1)CN1CCN(C(c2ccccc2)c2ccccc2)CC1 [Cinnarizine]	74.9	74.1	106 (inactive)	101 (inactive)
CCn1cc(C(=O)O)c(=O)c2ccc(Cc3ccccc3)nc21 [Amfonelic acid]	101	94.6	92.2 (inactive)	95.4 (inactive)
CCCC(=O)NCCc1c2n(c3ccc(OC)cc13)Cc1ccccc1-2	92.4	99.3	97.1 (inactive)	108 (inactive)
CC(N)(Cc1ccc(O)c(O)c1)C(=O)O (stereo not given) [Methyldopa]	107	100	102 (inactive)	94 (inactive)
CC(C)NCC(O)COc1cccc2ccccc12 (stereo not drawn) [Propranolol S(-)]	102	104	102 (inactive)	101 (inactive)
CCCCCCCCCCCCC(=O)N1CCCCC1CNC(=O)C(N)CCCCN.Cl.Cl (stereo not given)	101	109	104 (inactive)	100 (inactive)
CC(OC1OCCN(Cc2nc(=O)[nH][nH]2)C1c1ccc(F)cc1)c1cc(C(F)(F)F)cc(C(F)(F)F)c1 (stereo not given) [Aprepitant]	101	96.8	99.3 (inactive)	107 (inactive)
CNc1ncnc2c1ncn2C1CC(OP(=O)([O-])O)C(COP(=O)([O-])O)O1.[NH4+].[NH4+] (stereo not given)	104	100	95 (inactive)	92.4 (inactive)
CC(C)NCC(O)c1cc(O)cc(O)c1.CC(C)NCC(O)c1cc(O)cc(O)c1.O=S(=O)(O)O (stereo not given) [Metaproterenol hemisulfate]	102	106	92.1 (inactive)	93.4 (inactive)
CNC(CC(C)C)C(=O)NC1C(=O)NC(CC(N)=O)C(=O)NC2C(=O)NC3C(=O)NC(C(=O)NC(C(=O)O)c4cc(O)cc(O)c4-c4cc3ccc4O)C(O)c3ccc(c(Cl)c3)Oc3cc2cc(c3OC2OC(CO)C(O)C(O)C2OC2CC(C)(N)C(O)C(C)O2)Oc2ccc(cc2Cl)C1O.Cl (stereo not given) [Vancomycin hydrochloride from Streptomyces orientalis]	99.6	108	90.4 (inactive)	101 (inactive)
CNc1nc(-c2ccc3c(N)n[nH]c3c2)cc(N2C[C@@H](C(=O)NC3CCCCC3)CC[C@H]2C)n1	52.3	77.9	115 (inactive)	161 (active)
CN(C)c1ccccc1CN1CCCN(Cc2ccccc2N(C)C)C1c1ccncc1	83.9	65.2	109 (inactive)	137 (inactive)
O=c1c(O)c(-c2ccc(O)cc2O)oc2cc(O)cc(O)c12 [Morin]	99.7	94	89.4 (inactive)	98.5 (inactive)

SMILES	cell number [1]	cell number [2]	H1.0 immunofluorescence intensity [3]	H1.0 immunofluorescence intensity [4]
CCCCCC(O)C=CC1C(O)CC2OC(=CCCCC(=O)[O-])CC21.[Na+] (stereo not given) [Prostaglandin I2 Na]	101	98.1	94.1 (inactive)	98.3 (inactive)
Cl.Cl.NCCCCN [Putrescine dihydrochloride]	102	118	94.1 (inactive)	98.2 (inactive)
COc1cc2c(c(OC)c1OC)-c1c(cc(OC)c(OC)c1OC)CC(C)C(C)C2 (stereo not drawn) [R(+)-Schisandrin A]	105	103	91.6 (inactive)	94.9 (inactive)
CCCCCC=CCC=CCCCCCCCC(=O)O [9(E),12(E)-Octadecadienoic acid]	96.5	107	100 (inactive)	108 (inactive)
COc1ccc(C2CC(=O)c3c(O)cc(O)cc3O2)cc1O (stereo not given) [Hesperitine]	98.4	101	98.1 (inactive)	92.8 (inactive)
CN(C)C(=N)N=C(N)N [Metformin]	100	94	95.9 (inactive)	101 (inactive)
CC(C)c1cccc(O)c(=O)c1 [Hinokitiol]	83.8	83	89.5 (inactive)	94.8 (inactive)
CC(OC(=O)c1ccc(F)cc1F)C(=O)N(C)C1CCS(=O)(=O)C1 (stereo not given) [Cdk2/9 Inhibitor]	48.9	29.1	110 (inactive)	139 (inactive)
Nc1nccc2c1ncn2C1OC(CO)C(O)C1O (stereo not given) [3-deazaadenosine]	97	88.2	93.7 (inactive)	88.8 (inactive)
N#CC(=Cc1ccc(O)cc1)C(N)=C(C#N)C#N [Tyrphostin AG 112]	101	109	95.7 (inactive)	81 (inactive)
CCCCCCCCC=CCCCCCCCC(N)=O [9,10-Octadecenoamide]	98.5	103	94.7 (inactive)	102 (inactive)
COc1cc(C2Oc3cc(C4Oc5cc(O)cc(O)c5C(=O)C4O)ccc3OC2CO)ccc1O (stereo not given) [Silybine]	100	103	95.9 (inactive)	90.2 (inactive)
COC(=O)C1C(O)CCC2CN3CCc4c([nH]c5ccccc45)C3CC21 (stereo not given) [Corynanthine]	106	94.3	102 (inactive)	95.3 (inactive)
C=CC(N)CCC(=O)O (racemic)	92.9	99	97.3 (inactive)	107 (inactive)
Cc1cc(I)ccc1Nc1c(C(=O)NOCC2CC2)cc(F)c(F)c1F	97.2	95.6	91.1 (inactive)	116 (inactive)
Nc1nc(N)c2nc(-c3ccccc3)c(N)nc2n1 [Triamterene]	98.6	112	85.8 (inactive)	102 (inactive)
Cn1cc(C2=C(c3cn(CCCSC(=N)N)c4ccccc34)C(=O)NC2=O)c2ccccc21	53.9	21.3	113 (inactive)	238 (active)
N#CC(=Cc1ccc(O)c(O)c1)C(=O)NCCCNC(=O)C(C#N)=Cc1ccc(O)c(O)c1 [Tyrphostin AG 537]	101	101	94 (inactive)	99.6 (inactive)
C=CCc1ccc(O)c(-c2ccc(O)c(CC=C)c2)c1 [Honokiol]	100	107	81 (inactive)	101 (inactive)
COC(=O)C(c1ccccc1Cl)N1CCc2sccc2C1 (stereo not given) [Clopidogrel]	99.8	79.7	97.3 (inactive)	107 (inactive)
COc1ccccc1O [Guaiacol]	103	107	92.7 (inactive)	107 (inactive)
S=C([S-])OC1CC2CC1C1CCCC21.[K+] (stereo not given)	102	97.1	90.2 (inactive)	98.2 (inactive)
Cc1nc(Nc2ncc(C(=O)Nc3c(C)cccc3Cl)s2)cc(N2CCN(CCO)CC2)n1 [Dasatinib]	45.9	93.4	107 (inactive)	171 (active)
CCOC(=O)C1OC1C(=O)NC(CC(C)C)C(=O)NCCC(C)C (stereo not given)	100	93.4	101 (inactive)	97.9 (inactive)
Cc1nc2ccc(Oc3ccc(F)cc3)cc2c(=O)n1C[C@H]1CCCN(C(C)C)C1.Cl	94.1	105	117 (inactive)	102 (inactive)
